Records with an inconclusive call do not appear. Activity calls are given as the source filed them. Unless noted, the call rests on the fitted dose curve.
Experiments:
[1] = Cell Viability - BJ (AID 421); details: BJ fibroblast viability, qHTS;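 further: potency means the concentration at half of the fitted maximal effect; cells exposed to compound for 40 hours at 37 °C before readout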
How it was run: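 Normal human BJ foreskin fibroblasts, 1500/well in complete medium, treated 40 hr at 37 °C. Cellular ATP by CellTiter-Glo luminescence; normalized to DMSO and 100 uM tamoxifen, AC50 from Hill fit.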

[2] = Cell Viability - Jurkat (AID 426;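 active means dose-dependent loss of cell ATP signal giving a full or clear fitted curve, ranked by lower potency value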; further: potency means the concentration at half of the fitted maximal effect); details: qHTS
How it was run: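 Jurkat (Clone E6-1) cells, 5000/well in complete medium, exposed to compounds for 40 hr at 37C; intracellular ATP measured by CellTiter-Glo luminescence after 20 min at room temperature. AC50 from Hill fits.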

[3] = Cell Viability - Hek293 (AID 427;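 active means compounds whose dose-response curve shows a full or clear partial loss of cell viability, called from curve shape rather than a numeric limit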;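 further: potency means the concentration at half of the fitted maximal effect; cells exposed to compound for 40 hours at 37 °C before reading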); details: qHTS
How it was run: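 HEK293 cells in complete medium were exposed to compound for 40 hr at 37 °C, then cellular ATP was read by CellTiter-Glo luminescence. Data were normalized to DMSO (basal) and 100 uM tamoxifen (100% inhibition), and AC50 came from Hill fits.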

[4] = Cell Viability - HepG2 (AID 433); details: qHTS;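 further: potency means the concentration at half of the fitted maximal effect; potency for ATP loss meaning cytotoxicity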
How it was run: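 In this qHTS format, a 40 h, 37 °C compound incubation of HepG2 cells in complete medium precedes a 20 min CellTiter-Glo step at room temperature. Tamoxifen and doxorubicin serve as positive controls; Hill-equation fits yield AC50.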

[5] = Cell Viability - MRC5 (AID 434); details: MRC5 lung fibroblast viability, qHTS;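 further: potency means the concentration at half of the fitted maximal effect; potency reflects cytotoxicity seen as loss of intracellular ATP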
How it was run: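 MRC5 normal human lung fibroblasts (1500/well) were treated with compounds for 40 hr at 37 °C in complete medium, and viable cells were measured as intracellular ATP by CellTiter-Glo luminescence. AC50 came from Hill fits, normalized to DMSO and 100 uM tamoxifen.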

[6] = Cell Viability - SK-N-SH (AID 435); details: SK-N-SH neuroblastoma cell viability qHTS;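 further: potency means the concentration at half of the fitted maximal effect; compound exposure lasted 40 h at 37 °C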
How it was run: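 Human neuroblastoma line, 40 h exposure at 37 °C, ATP quantified via luciferase luminescence; DMSO and 100 uM tamoxifen define 0 and 100% inhibition for AC50 fitting.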

[7] = biological target: Mitogen-activated protein kinase 10 (Mus musculus) (UniProt Q61831); test: JNK3 AlphaScreen Assay (AID 530; active means well fitted curve in either direction with a large enough effect, not every such curve was filed as active;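 further: kinase came from lysate of stimulated human HepG2 cells; signal reports phosphorylation of biotinylated GST-cJun 1-79 at Ser73 with 10 µM ATP; on the % scale 0 is the no-effect control and ±100 the full control effect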); details: JNK3 lysate, c-Jun phosphorylation; series mostly up to 57.1 µM
How it was run: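 Inhibitors reduce antibody binding to phosphorylated biotin-cJun, lowering AlphaScreen luminescence. Lysates from HepG2 cells pre-activated by IL-1beta plus TNF-alpha supplied JNK3; compounds were titrated.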

[8] = Cell Viability - N2a (AID 540; active means well fitted curve in the direction sought with a large enough effect; an effect the other way counts as inactive or inconclusive;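 further: plate controls were DMSO alone for no effect and tamoxifen control for full effect; nearly all actives have a fitted effect of over 45% in size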); details: N2a mouse neuroblastoma cell viability; activity change, negative = cytotoxicity: at 92.2 µM (top of the series)
How it was run: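 Mouse neuroblastoma N2a cells, 1500/well, exposed to compounds 40 h at 37 °C in complete medium. Viability measured as cellular ATP by CellTiter-Glo luminescence; AC50 from Hill fits of concentration-response.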

[9] = Cell Viability - NIH 3T3 (AID 541; active means well fitted curve in the direction sought with a large enough effect; an effect the other way counts as inactive or inconclusive;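 further: plate controls were DMSO alone for no effect and tamoxifen positive control for full effect; nearly all actives have a fitted effect of over 25% in size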); details: NIH 3T3 cell viability, qHTS; activity change, negative = cytotoxicity: at 92.2 µM (top of the series)
How it was run: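 Mouse NIH 3T3 fibroblasts, 1000 cells/well, rested 5 hr at 37 °C, then exposed to compound for 40 hr at 37 °C in complete medium. Viability read as intracellular ATP by CellTiter-Glo luminescence; AC50 from Hill-equation fits of concentration-response data.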

[10] = Cell Viability - HUV-EC-C (AID 542; active means well fitted curve in the direction sought with a large enough effect; an effect the other way counts as inactive or inconclusive; further: on the % scale 0 is the no-effect control and ±100 the full control effect; nearly all actives have a fitted effect of over 35% in size); details: HUV-EC-C endothelial cell viability, qHTS; series mostly up to 92.2 µM
How it was run: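 HUV-EC-C human vascular endothelial cells, 1000/well, exposed to compound for 40 hr at 37 °C in complete medium. Intracellular ATP was read by CellTiter-Glo luminescence. AC50 came from Hill-equation fits of concentration-response data.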

CC1CCCO1 (centres undefined)
inactive: Potency [1] > 92 µM | Potency [2] > 92 µM | Potency [3] > 92 µM | Potency [4] > 92 µM | Potency [5] > 92 µM | Potency [6] > 92 µM | outcome [7] | activity change, negative = cytotoxicity [8] -13.8% | Potency [9] | Potency [10]

O=[N+]([O-])c1ccc2nc[nH]c2c1
inactive: Potency [1] > 92 µM | Potency [2] > 92 µM | Potency [3] > 92 µM | Potency [4] > 92 µM | Potency [5] > 92 µM | Potency [6] > 92 µM | outcome [7] | activity change, negative = cytotoxicity [8] 4.31% | Potency [9] | Potency [10]

C=CCCCCCC
inactive: Potency [1] > 92 µM | Potency [2] > 92 µM | Potency [3] > 92 µM | Potency [4] > 92 µM | Potency [5] > 92 µM | Potency [6] > 92 µM | outcome [7] | activity change, negative = cytotoxicity [8] 6.33% | Potency [9] | Potency [10]

O=[N+]([O-])c1cc(C(F)(F)F)ccc1Cl
inactive: Potency [1] > 92 µM | Potency [2] > 92 µM | Potency [3] > 92 µM | Potency [4] > 92 µM | Potency [5] > 92 µM | Potency [6] > 92 µM | outcome [7] | activity change, negative = cytotoxicity [8] 4.62% | Potency [9] | Potency [10]

CCCCCNCCCCC
inactive: Potency [1] > 92 µM | Potency [2] > 92 µM | Potency [3] > 92 µM | Potency [4] > 92 µM | Potency [5] > 92 µM | Potency [6] > 92 µM | outcome [7] | activity change, negative = cytotoxicity [8] 0.97% | Potency [9]

Cc1ccc(C)cc1
inactive: Potency [1] > 92 µM | Potency [2] > 92 µM | Potency [3] > 92 µM | Potency [4] > 92 µM | Potency [5] > 92 µM | Potency [6] > 92 µM | outcome [7] | activity change, negative = cytotoxicity [8] -13.5% | Potency [9] | Potency [10]

CC(C)C=O
inactive: Potency [1] > 92 µM | Potency [2] > 92 µM | Potency [3] > 92 µM | Potency [4] > 92 µM | Potency [5] > 92 µM | Potency [6] > 92 µM | outcome [7] | activity change, negative = cytotoxicity [8] -13.8% | Potency [9] | Potency [10]

CC(C)=C1CCC(C)CC1=O (centres undefined)
inactive: Potency [1] > 92 µM | Potency [2] > 92 µM | Potency [3] > 92 µM | Potency [4] > 92 µM | Potency [5] > 92 µM | Potency [6] > 92 µM | outcome [7] | activity change, negative = cytotoxicity [8] -3.2% | Potency [9] | Potency [10]

CNC(=O)N(c1ccccc1)c1ccccc1
inactive: Potency [1] > 92 µM | Potency [2] > 92 µM | Potency [3] > 92 µM | Potency [4] > 92 µM | Potency [5] > 92 µM | Potency [6] > 92 µM | outcome [7] | activity change, negative = cytotoxicity [8] -1.02% | Potency [9] | Potency [10]

OC/C(Br)=C(\Br)CO
inactive: Potency [1] > 92 µM | Potency [2] > 92 µM | Potency [3] > 92 µM | Potency [4] > 92 µM | Potency [5] > 92 µM | Potency [6] > 92 µM | outcome [7] | activity change, negative = cytotoxicity [8] -4.76% | Potency [9] | Potency [10]

C1CCOC1
inactive: Potency [1] > 92 µM | Potency [2] > 92 µM | Potency [3] > 92 µM | Potency [4] > 92 µM | Potency [5] > 92 µM | Potency [6] > 92 µM | outcome [7] | activity change, negative = cytotoxicity [8] 3.61% | Potency [9] | Potency [10]

Cc1cccc(C)c1
inactive: Potency [1] > 92 µM | Potency [2] > 92 µM | Potency [3] > 92 µM | Potency [4] > 92 µM | Potency [5] > 92 µM | Potency [6] > 92 µM | outcome [7] | activity change, negative = cytotoxicity [8] 2.48% | Potency [9] | Potency [10]

COc1ccc(OC)cc1
inactive: Potency [1] > 92 µM | Potency [2] > 92 µM | Potency [3] > 92 µM | Potency [4] > 92 µM | Potency [5] > 92 µM | Potency [6] > 92 µM | outcome [7] | activity change, negative = cytotoxicity [8] 0.243% | Potency [9] | Potency [10]

CCCCCCCCC
inactive: Potency [1] > 92 µM | Potency [2] > 92 µM | Potency [3] > 92 µM | Potency [4] > 92 µM | Potency [5] > 92 µM | Potency [6] > 92 µM | outcome [7] | activity change, negative = cytotoxicity [8] -3.11% | Potency [9] | Potency [10]

O=C1CCCCC1
inactive: Potency [1] > 92 µM | Potency [2] > 92 µM | Potency [3] > 92 µM | Potency [4] > 92 µM | Potency [5] > 92 µM | Potency [6] > 92 µM | outcome [7] | activity change, negative = cytotoxicity [8] -6.92% | Potency [9] | Potency [10]

N#CC1(O)CCCCC1
inactive: Potency [1] > 92 µM | Potency [2] > 92 µM | Potency [3] > 92 µM | Potency [4] > 92 µM | Potency [5] > 92 µM | Potency [6] > 92 µM | outcome [7] | activity change, negative = cytotoxicity [8] 14.1% | Potency [9] | Potency [10]

CCCCC(CC)COC(=O)CCCCC(=O)OCC(CC)CCCC (centres undefined)
inactive: Potency [1] > 92 µM | Potency [2] > 92 µM | Potency [3] > 92 µM | Potency [4] > 92 µM | Potency [5] > 92 µM | Potency [6] > 92 µM | outcome [7] | activity change, negative = cytotoxicity [8] 3.75% | Potency [9] | Potency [10]

— PubChem BioAssay (NCATS)
